CHO-K1 Ca ag – nonselective activator or artifact in parental CHO-K1 cells; 360,000 compounds, 0.48% hits; activation, % at 3 µM; Fluo-8 calcium fluorescence; scaled to maximal ATP response, vehicle zero; in the data active = activation above about 15%;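 note: untransfected CHO-K1 host cells lacking M1 receptor as counterscreen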
CHO-K1 Ca antag – counter-screen for M1 antagonists: effect in parental CHO-K1 cells; inhibition, % at 3 µM; AID 602250; 360,000 compounds, 0.6% hits; ATP-induced calcium, Fluo-8 fluorescence;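 active = inhibition above a per-plate cutoff, the plate's mean sample inhibition plus 3 SD, cut at about 24% in these data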;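 note: 0% = DMSO plus EC80 ATP and 100% = DMSO alone without ATP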
CHRM1 antagonist – human CHRM1 antagonism | P11229 | CHO-K1 hM1, Fluo-8 calcium fluorescence, ACh EC80 antagonist | inhibition, % at 3 µM | 360,000 compounds, 1.3% hits | AID 588852;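 active = percent inhibition above its own plate's cutoff, namely the mean of that plate's compound wells plus 3 SD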;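 note: peak over basal fluorescence ratio during 140 s after agonist addition; 0% = ACh EC80 plus DMSO and 100% = DMSO alone without agonist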
Target sequence (P11229 whole entry, looked up): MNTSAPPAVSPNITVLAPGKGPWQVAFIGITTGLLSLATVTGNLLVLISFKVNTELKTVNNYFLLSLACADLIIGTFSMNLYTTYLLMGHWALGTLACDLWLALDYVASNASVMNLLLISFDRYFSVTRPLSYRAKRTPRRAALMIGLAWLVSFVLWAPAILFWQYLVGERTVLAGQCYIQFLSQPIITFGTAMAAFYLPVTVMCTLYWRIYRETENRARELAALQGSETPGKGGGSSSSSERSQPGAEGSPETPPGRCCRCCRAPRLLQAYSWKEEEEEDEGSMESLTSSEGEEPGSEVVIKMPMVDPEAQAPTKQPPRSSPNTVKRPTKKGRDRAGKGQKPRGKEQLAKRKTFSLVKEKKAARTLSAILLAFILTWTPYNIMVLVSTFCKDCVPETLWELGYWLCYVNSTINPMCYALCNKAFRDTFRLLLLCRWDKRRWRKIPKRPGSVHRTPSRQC
M1 ag – activates human CHRM1 receptor | P11229 | 360,000 compounds, 0.33% hits | CHO-K1 hM1, Fluo-8 calcium fluorescence, agonist mode; 0% DMSO, 100% acetylcholine EC100 | activation, % at 3 µM;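 active = activation above the run's mean compound activation plus 3 SD, cut at about 16% in these data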;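 note: peak over basal fluorescence ratio within a 140 s kinetic read after compound addition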
M1 PAM parental – nonselective activator or artifact in parental CHO-K1 calcium assay; activation, % at 3 µM; AID 602247; ATP EC20, Fluo-8 calcium fluorescence; 0% at ATP EC20, 100% at ATP max; 360,000 compounds, 0.02% hits;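 active = activation above the run cutoff, the mean activation of all test compounds plus 3 SD, cut at about 40% in these data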;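 note: peak over basal fluorescence ratio in a 140 s read after ATP addition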
CHRM1 PAM – positive allosteric modulators of human M1 muscarinic receptor; P11229; CHO-K1 hM1, Fluo-8 calcium fluorescence, ACh EC20; 0% = ACh EC20, 100% = maximal ACh; activation, % at 3 µM; 360,000 compounds, 0.088% hits; AID 588819; in the data active = activation above about 19%, passing the limit was not always enough
Starred values were filed as active, the others as inactive. An excerpt weighted towards active compounds, which were near 2.4% of everything screened.

SMILES	CHO-K1 Ca ag	CHO-K1 Ca antag	CHRM1 antagonist	M1 ag	M1 PAM parental	CHRM1 PAM
COC(=O)c1ccccc1S(=O)(=O)N1CCC(C(=O)NC2CCCCC2C)CC1 (stereo not given)	0	-3	12	-5	-1	-5
COc1cccc2c1Oc1cc([N+](=O)[O-])cc(N(C)C(C)=O)c1C=C2	-1	-10	-12	-9	10	7
CCCCCCCCCn1ccc(=N)cc1	1	-1	40*	-8	5	-20
COc1ccc(C(=O)C2CCCN(C3Cc4ccccc4C3)C2)cc1OC (stereo not given)	0	2	90*	-9	-10	-27
CN(C)CCNC(=S)Nc1ccc(Cl)cc1	0	3	14	-5	2	25*
O=C(Nc1ccc(O)cc1)c1ccccc1OCc1ccccc1	16*	-3	-11	2	12	4
Cc1ccc(C(=O)N/C(=C/c2ccc(Cl)cc2)C(=O)N2CCOCC2)cc1	0	-2	-2	0	-3	10
CCCCOC(=O)Nc1ccc(C(=O)OCCC)cc1	0	24*	6	-6	-6	-7
CCN1/C(=C\c2ccc3cc(C)ccc3[n+]2CC)Sc2cc(C)c(C)cc21	18*	35*	52*	13	-4	-12
CN1CCN(c2ccc(NC(=S)NC(=O)c3cccc4ccccc34)cc2)CC1	4	-12	45*	-3	7	-22
CN(C)c1ccc(/C=C(/C(=O)c2ccc(Cl)cc2Cl)n2cncn2)cc1	18*	8	8	15	12	-2
O=S(=O)(NCc1ccccc1)c1ccc(S(=O)(=O)N(Cc2cccs2)CC2CCCO2)cc1 (stereo not given)	0	28*	-3	-1	-7	-1
O=C(CN1CCCCC1)Nc1ccccc1NC(=O)CN1CCCCC1	0	3	-8	-5	-7	8
CCOC(=O)c1sc(S(C)(=O)=O)c2c1CCc1conc1-2	0	36*	-21	1	-9	14
COc1ccc(/C=C/c2cc(C(F)(F)F)on2)cc1	0	-2	-25	-1	-3	20
CC(=O)c1cccc(NC(=O)Nc2cccs2)c1	1	26*	2	5	-3	1
CCCNC(=O)c1ccccc1C(=O)NCCC	1	-9	-8	-1	18	-3
CN(C(=O)COc1ccccc1C(=O)NCCOc1ccccc1)c1ccccc1	11	25*	50*	-2	1	-22
CS(=O)(=O)N1CCC(C(=O)N2CCN(c3ccccc3F)CC2)CC1	17*	-1	-7	-7	19	11
O=C(CSc1nc(C(F)(F)F)cc(=O)[nH]1)Nc1cccc2ccccc12	0	-5	-29	3	11	24*
CCOC(=O)c1cn(Cc2ccc(C)cc2)c2cc(F)ccc2c1=O	-1	6	-10	17*	-16	18
CN1CCN(C(=O)/C(=C\c2ccccc2)c2ccccc2)CC1	0	5	99*	-6	6	-26
CCc1c(C)c2cc(Cl)c(O)c(CN3CCCC3)c2oc1=O	-1	-14	-17	-5	-5	18
Cc1cc2c(c(=O)n1Cc1ccco1)C(c1cccnc1)C(C#N)=C(N)O2 (stereo not given)	0	26*	-3	0	-8	15
CCC(=O)Nc1ccc2c(c1)nc1n2CCSC1	0	24*	9	-3	-7	0
SMILES	CHO-K1 Ca ag	CHO-K1 Ca antag	CHRM1 antagonist	M1 ag	M1 PAM parental	CHRM1 PAM
CCCOc1ccc(N2C(=O)CC(N3CCN(c4ccc([N+](=O)[O-])cc4)CC3)C2=O)cc1 (stereo not given)	25*	2	-6	-2	12	1
CCC(=O)c1ccc(OCC(=O)OCC(=O)N2CCCc3ccccc32)cc1	12	-4	5	0	-18	-6
CN1OC[C@@H]2CN(C(=O)C(C)(C)C)[C@H](c3ccc(-c4cccnc4)cc3)C[C@@H]21	0	30*	8	5	-9	5
CCCCCCC[C@@H](C/C=C/CCC(=O)N(C)C/C(=C/Cl)C/C(=C\C(=O)N1CC(OC)=CC1=O)OC)OC	2	-4	33*	-4	1	-11
O=C(c1ccc2c(c1)OCO2)C1CCCN(Cc2cccn2-c2cccnc2)C1 (stereo not given)	3	-12	10	-5	5	-8
COc1ccc(/C=C/C(=O)NNc2c(F)c(F)cc(F)c2F)cc1OC	0	25*	7	0	-7	2
O=C(O)c1cc(NC(=O)c2ccc3c(c2)C(=O)N(Cc2cccnc2)C3=O)cc(C(=O)O)c1	1	-12	-16	-1	9	12
N#Cc1cnn2ccc(-c3ccc4c(c3)CCC4)nc12	1	-17	-13	-6	23	12
CCc1nc2ccc(C(=O)NCCOc3ccc(OC)cc3)cn2c1N(C)CCCc1ccccc1	0	-1	35*	-7	9	-18
CC(C)(C)c1ccc(OCCNC(=O)Cc2ccc(F)cc2)cc1	4	27*	16	0	-12	-9
O=C(NC(=S)Nc1cccnc1)c1cc2ccccc2o1	2	1	-8	-4	6	7
CCOC(=O)CCN1C(=O)c2ccccc2Sc2ncccc21	3	-10	-23	-3	19	13
COc1cc(CN2C[C@@H](CO)O[C@@H](n3cnc4c(NCc5ccncc5)ncnc43)C2)cc(OC)c1OC	0	-6	-10	-1	6	4
CSC(=Nc1ccccc1)N=C(SCc1ccccc1)N(C)C	9	18	49*	2	6	-25
CN(C)CCNC(=O)c1c(CSc2ccccc2)noc1C(=O)NCc1ccccc1	4	-5	4	-10	9	-5
Cc1ccc2oc(=O)c3cc(C(=O)NCCCN4CCN(C)CC4)sc3c2c1	1	54*	-4	-4	10	6
Cc1ccc(S(=O)(=O)NN2C(=O)/C(=C/c3cccs3)SC2=S)cc1	-1	26*	-20	0	-23	12

Assay outcomes: PubChem, The Scripps Research Institute Molecular Screening Center
